# Bioassay records deposited in PubChem by NMMLSC.
# BoNT F protease: BoNT F light chain protease inhibition; inhibition, % at 10 µM; Multiplex microsphere protease cleavage assay, flow cytometry; hit rate 0.22% among 360,000; in the data active = inhibition above about 35%, passing the limit was not always enough; inconclusive = no clear call, values can overlap the other calls
# BoNT-A LC inh2: BoNT A light chain protease inhibition; multiplex microsphere protease substrate cleavage, flow cytometry; inhibition, % at 10 µM; hit rate 0.17% among 360,000; AID 588499
# Autofluor counter: compound fluorescence in toxin protease inhibitor counterscreen; AID 624483; hit rate 3.1% among 360,000; compound autofluorescence counterscreen, microsphere flow cytometry; stronger effect = higher value; fluorescence intensity (test concentration not listed); in the data active = fluorescence intensity above about 16000; inconclusive = no clear call, values can overlap the other calls
# Anthrax LF inh2: inhibitors of Bacillus anthracis lethal factor protease. AID 588501. P15917. multiplex microsphere protease cleavage assay, LF. inhibition, % at 10 µM. hit rate 0.12% among 360,000
# Hits are given with their value; n = inactive; u = inconclusive. In the library only some 3.5% were active in any assay of this set; here they are far more common. Cut-off read from the data, not from the text of the source, unless noted: active = inhibition above about 30%; inconclusive = no clear call, values can overlap the other calls; inactive = below that.
SMILES,BoNT F protease,BoNT-A LC inh2,Autofluor counter,Anthrax LF inh2
CC(=O)NCCC(=O)Nc1cc(S(=O)(=O)N2CCOCC2)ccc1Oc1ccccc1,n,n,n,n
CCCCNC(=O)C1(C)CCCCN1C(=O)c1ccc2c(c1)C(C)(C)CCC2(C)C (centres undefined),n,n,n,n
O=C(c1[nH]c(C(F)(F)F)nc1-c1ccccc1)N1CCN(C(=O)C2CCCO2)CC1 (centres undefined),n,n,n,n
COCCn1c(=O)[nH]c2cc(C(=O)N3CCN(c4cccc(C)c4C)CC3)ccc2c1=O,n,n,n,n
CC1=NNC(=O)C1CCC(=O)N/N=C\c1ccccc1[N+](=O)[O-] (centres undefined),n,u,22394,n
Cc1c(C(=O)Nc2ccc(F)cc2)sc2ncn(CC(=O)N3CCCCC3)c(=O)c12,n,n,n,n
CCOC(=O)C1CCN(Cc2cnc(Oc3ccc(N)cc3)s2)CC1,n,n,21292,n
COc1ccc(NC(=O)NC2CCN(C(C)C)CC2)c(OC)c1,n,u,16455,n
CCN(CC(=O)Nc1c(F)cccc1F)C(=O)Cc1csc(-c2ccccc2)n1,n,n,u,n
CCCCC(=O)Nc1c(O)c2ccccc2[nH]c1=O,n,n,21304,n
CC[N+]1(C)CCC(O)(/C=C/c2ccccc2)C(C(=O)/C=C/c2ccccc2)C1 (centres undefined),n,n,n,n
O=C(NCc1cccc(F)c1)c1cccc2c1C(=O)c1ccc(N3CCCC3)cc1S2(=O)=O,n,n,n,n
Cn1c(CSCc2ccc(Cl)cc2)nnc1SCC(=O)Nc1nccs1,n,n,16354,n
Cc1cc(C(F)(F)F)c(C#N)c(SCC(=O)NC(C)(C)C)n1,n,n,25162,n
O=C(CSc1nnc(-c2ccccn2)n1-c1ccc(Cl)cc1)Nc1ccc2c(c1)OCO2,n,n,22588,n
Nc1cc(C(=O)N/N=C/c2cccc([N+](=O)[O-])c2)n[nH]c1=O,n,n,n,n
O=C(CNC(=O)c1ccco1)Nc1ccc(S(=O)(=O)N2CCCC2)cc1,n,n,21490,n
CCOc1ccccc1C(=O)OCC(=O)NCCNC(=O)COC(=O)c1ccccc1OCC,n,n,n,n
Cc1cc(=O)[nH]c(SCC(=O)Nc2ccccc2C#N)c1C#N,n,n,21510,n
CCOC(=O)C1(C)CCCN(C(=O)c2ccc(C)c(F)c2)C1 (centres undefined),n,n,n,n
COc1cc(C)c(S(=O)(=O)Nc2ccc(CC(=O)O)cc2)cc1C,n,n,25248,n
O=C(NCCCN1CCOCC1)c1ccc(CS(=O)(=O)c2cccc(C(F)(F)F)c2)o1,n,n,22992,n
O=C(NCc1n[nH]c(=S)n1Cc1ccccc1)c1ccccc1,n,n,n,n
CCOC(=O)C1CCN(Cc2ccc(Cl)c(Cl)c2)CC1,n,n,n,n
COc1cccc(-c2noc(C3CCCN(C(=O)Cc4ccccc4)C3)n2)c1 (centres undefined),n,n,20892,n
SMILES,BoNT F protease,BoNT-A LC inh2,Autofluor counter,Anthrax LF inh2
CC(C)COC(=O)N(C)C[C@@H]1OCc2cnnn2CCCC(=O)N([C@H](C)CO)C[C@@H]1C,n,n,n,n
Cc1cccc(NC(=O)C(C)OC(=O)CNC(=O)C2CCCCC2)c1 (centres undefined),n,n,n,n
CCOC(=O)CSc1nc2cc(C(=O)NCc3ccco3)ccc2c(=O)n1C1CCCCC1,n,n,16581,n
CC(C)[C@H](NC(=O)c1ccco1)C(=O)N(C)Cc1ccc(C(F)(F)F)cc1,n,n,n,n
COc1ccc(-c2nn3c(-c4ccccc4)nnc3s2)cc1,n,n,20178,n
CCCCNC(=O)Nc1ccccc1CC,u,n,n,n
O=S(=O)(/N=C(/c1ccccc1)N1CCOCC1)c1ccc(F)cc1F,n,n,n,n
Cn1c(N)c(S(=O)(=O)NCc2ccc(F)cc2)c(=O)n(C)c1=O,n,n,n,n
Cc1ccccc1Nc1nc(N)nc(COC(=O)CCS(=O)(=O)c2ccccc2)n1,n,n,24248,n
CCNC(=O)CC1C(=O)N(c2ccc(F)cc2)C(=O)N1CCc1ccc(OC)cc1 (centres undefined),n,n,20994,n
Cc1cccc(C)c1OCC(O)CNC(C)C (centres undefined),n,n,n,n
OCCNC(=S)Nc1ccc2c(c1)OCCO2,u,n,n,30
CCOCCCn1c(=S)[nH]c2cc(C(=O)N3CCOCC3)ccc2c1=O,n,n,17022,n
CC1CCN(C(=O)CCCOc2cc(=O)n(C)c3ccccc23)CC1,n,u,20059,n
O=S(=O)(CCNCc1ccco1)NC1CCCCC1,n,n,n,n
CC(=O)Nc1cccc(OCC(=O)Nc2ccccc2)c1,n,n,n,n
CSCCC(NC(=O)c1ccco1)C(=O)N1CCN(C(c2ccccc2)c2ccccc2)CC1 (centres undefined),n,n,u,n
Cc1noc(C)c1NC(=O)N(C)C[C@@H]1OCc2cn(nn2)CCCC(=O)N([C@H](C)CO)C[C@H]1C,n,n,n,n
CCN(Cc1ccncc1)S(=O)(=O)c1ccc(C(C)=O)cc1,n,n,22742,n
CC[C@]12c3[nH]c4cc(CCC(=O)N(C)C)ccc4c3CCN1C(=O)[C@@H](CC(=O)NCCCn1ccnc1)C[C@@H]2C(=O)N1CCN(C(=O)c2ccco2)CC1,n,n,n,n
